Measured values taken from ChEMBL document CHEMBL3988442, “University of Dundee, Small-Polar-MMV Screening Library” (2021).
For some assays here: Entries with a potency or affinity are not part of this list.

What was measured:
Parameters in all cases: scale not given: direction of the effect not stated beside the values
[1] = target: Protein translocase subunit SecA (Escherichia coli (strain K12)) (UniProt P10408); assay: Assay to Identify E. coli SecA ATPase Inhibitors; type: functional; details: 30 µM
[2] = target: T1, Ubiquitin-activating enzyme e1, putative (Leishmania donovani (strain BPK282A1)) (UniProt E9BSI1); assay: Leishmania donovani Ubiquitin Activating Enzyme (LdE1); type: functional; details: 30 µM
T1 sequence (whole entry): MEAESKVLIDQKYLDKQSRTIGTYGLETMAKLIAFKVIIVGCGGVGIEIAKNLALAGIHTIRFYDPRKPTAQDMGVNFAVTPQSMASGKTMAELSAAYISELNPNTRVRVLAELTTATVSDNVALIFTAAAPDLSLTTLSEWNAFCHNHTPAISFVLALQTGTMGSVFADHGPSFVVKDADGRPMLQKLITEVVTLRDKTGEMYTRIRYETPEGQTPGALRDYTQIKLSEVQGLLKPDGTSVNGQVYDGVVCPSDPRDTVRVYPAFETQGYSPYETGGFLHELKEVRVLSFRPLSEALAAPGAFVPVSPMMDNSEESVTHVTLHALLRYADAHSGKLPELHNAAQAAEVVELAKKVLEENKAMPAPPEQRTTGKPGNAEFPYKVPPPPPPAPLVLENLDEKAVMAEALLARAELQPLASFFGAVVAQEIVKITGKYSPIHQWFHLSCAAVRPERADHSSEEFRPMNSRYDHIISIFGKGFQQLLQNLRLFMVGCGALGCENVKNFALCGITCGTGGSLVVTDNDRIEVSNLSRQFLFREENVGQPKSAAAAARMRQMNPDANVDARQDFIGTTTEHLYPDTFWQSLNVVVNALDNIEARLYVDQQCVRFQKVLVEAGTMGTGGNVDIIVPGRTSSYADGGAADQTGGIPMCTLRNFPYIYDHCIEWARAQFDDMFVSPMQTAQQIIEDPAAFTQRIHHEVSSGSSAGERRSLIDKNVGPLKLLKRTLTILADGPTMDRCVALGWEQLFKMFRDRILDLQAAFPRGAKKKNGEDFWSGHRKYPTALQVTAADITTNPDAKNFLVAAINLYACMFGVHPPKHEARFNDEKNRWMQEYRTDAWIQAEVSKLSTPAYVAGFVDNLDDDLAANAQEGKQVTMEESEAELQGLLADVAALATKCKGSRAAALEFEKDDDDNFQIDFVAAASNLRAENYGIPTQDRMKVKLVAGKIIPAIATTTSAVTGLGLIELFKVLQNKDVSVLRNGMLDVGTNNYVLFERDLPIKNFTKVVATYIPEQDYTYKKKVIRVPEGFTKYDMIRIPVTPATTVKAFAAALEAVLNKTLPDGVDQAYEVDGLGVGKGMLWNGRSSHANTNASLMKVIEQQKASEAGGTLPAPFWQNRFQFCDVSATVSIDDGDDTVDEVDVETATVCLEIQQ

[3] = target: AMP-activated protein kinase, AMPK (Homo sapiens) (UniProt P54646+O43741+P54619+Q9UGJ0+Q9Y478+Q13131+Q9UGI9); assay: AMP-dependent Kinase enzyme assay. An in vitro enzyme assay that detects ADP turnover that is directly proportional to AMPK activity. This uses naive AMPK that is activated during the assay with MK-8722; type: functional; details: 30 µM
[4] = target: Sialic acid-binding Ig-like lectin 9 (Homo sapiens) (UniProt Q9Y336); assay: Hs-Siglec9 ALPHAscreen SOP 20170721; details: 10 µM
Trypanosoma cruzi = assay: Trypanosoma cruzi phosphomannomutase and mannose-1-phosphate guanylyltransferase assay; type: functional; details: 10 µM
[5] = target: T2, Arginase-2, mitochondrial (Homo sapiens) (UniProt P78540); assay: in vitro enzyme assay to detect the production of urea directly proportional to the activity of Arginase II; type: functional; details: 33.3 µM; also: in the data most compounds retested in dose-response had high values
T2 sequence (whole entry): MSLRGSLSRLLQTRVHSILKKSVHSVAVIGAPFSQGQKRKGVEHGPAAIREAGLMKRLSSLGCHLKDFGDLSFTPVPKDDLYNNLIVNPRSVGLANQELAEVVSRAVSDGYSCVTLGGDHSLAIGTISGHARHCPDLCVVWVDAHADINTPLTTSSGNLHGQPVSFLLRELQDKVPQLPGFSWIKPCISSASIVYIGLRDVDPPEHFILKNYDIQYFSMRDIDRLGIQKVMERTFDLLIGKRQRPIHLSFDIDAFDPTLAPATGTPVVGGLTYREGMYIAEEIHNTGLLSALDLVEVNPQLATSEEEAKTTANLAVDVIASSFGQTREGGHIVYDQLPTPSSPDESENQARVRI

[6] = target: T3, Proteasome subunit beta (Trypanosoma cruzi) (UniProt O96673); assay: Trypanosoma cruzi proteasome chymotrypsin-like activity (TcProtChymo) assay.; also: in the data most compounds retested in dose-response had high values; type: functional; details: 9.37 µM
T3 sequence (whole entry): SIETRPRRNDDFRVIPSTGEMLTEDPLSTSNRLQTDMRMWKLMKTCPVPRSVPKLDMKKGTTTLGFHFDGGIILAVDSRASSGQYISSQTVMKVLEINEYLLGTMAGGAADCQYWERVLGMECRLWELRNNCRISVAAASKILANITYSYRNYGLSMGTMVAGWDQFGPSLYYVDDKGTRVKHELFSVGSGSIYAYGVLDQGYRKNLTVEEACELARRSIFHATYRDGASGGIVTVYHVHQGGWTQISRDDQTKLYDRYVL

Homo sapiens = species: Homo sapiens; assay: To identify inhibition of the IFN signalling (Jak-Stat) pathway via expression of an eGFP reporter gene under the control of an IFN-stimulated response element (ISRE) containing MxA promoter.; type: functional; details: 30 µM
[7] = target: T4, Tyrosyl-tRNA synthetase, putative (Trypanosoma cruzi (strain CL Brener)) (UniProt Q4DSP6); assay: Trypanosoma cruzi tyrosyl tRNA synthetase (TcYRS) _High Tyrosine SOP; type: functional; details: 30 µM; also: in the data most compounds retested in dose-response had high values
T4 sequence (whole entry): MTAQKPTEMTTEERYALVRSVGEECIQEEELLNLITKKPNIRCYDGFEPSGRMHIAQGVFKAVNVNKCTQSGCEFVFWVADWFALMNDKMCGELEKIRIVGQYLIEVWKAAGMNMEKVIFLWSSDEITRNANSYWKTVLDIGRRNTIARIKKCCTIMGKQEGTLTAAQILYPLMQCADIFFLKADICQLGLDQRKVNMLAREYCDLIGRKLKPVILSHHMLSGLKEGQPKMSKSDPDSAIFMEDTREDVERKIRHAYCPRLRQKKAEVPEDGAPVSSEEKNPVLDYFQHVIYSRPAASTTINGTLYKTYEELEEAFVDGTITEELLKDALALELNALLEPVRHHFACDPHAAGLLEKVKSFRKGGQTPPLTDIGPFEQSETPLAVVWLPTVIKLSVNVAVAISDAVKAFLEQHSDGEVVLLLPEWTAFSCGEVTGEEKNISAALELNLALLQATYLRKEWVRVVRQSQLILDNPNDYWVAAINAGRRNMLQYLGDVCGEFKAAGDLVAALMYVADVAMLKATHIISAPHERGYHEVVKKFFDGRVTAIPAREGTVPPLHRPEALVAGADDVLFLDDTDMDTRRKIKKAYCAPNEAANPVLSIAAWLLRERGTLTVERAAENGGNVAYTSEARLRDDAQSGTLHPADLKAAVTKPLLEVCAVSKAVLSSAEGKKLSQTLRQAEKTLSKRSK

[8] = target: T4, Tyrosyl-tRNA synthetase, putative (Trypanosoma cruzi (strain CL Brener)); assay: Trypanosoma cruzi tyrosyl tRNA synthetase (TcYRS) SOP; type: functional; details: 30 µM
[9] = target: Chromo domain-containing protein 1 (Saccharomyces cerevisiae (strain ATCC 204508 / S288c) (Baker's yeast)) (UniProt P32657); assay: ScCHD-1 Enzyme Inhibition Assay; type: functional; details: 30 µM; also: in the data most compounds retested in dose-response had high values
Chain of Chromo domain-containing protein 1 (Saccharomyces cerevisiae (strain ATCC 204508 / S288c) (Baker's yeast)) (P32657 whole entry, the tested form may be a part): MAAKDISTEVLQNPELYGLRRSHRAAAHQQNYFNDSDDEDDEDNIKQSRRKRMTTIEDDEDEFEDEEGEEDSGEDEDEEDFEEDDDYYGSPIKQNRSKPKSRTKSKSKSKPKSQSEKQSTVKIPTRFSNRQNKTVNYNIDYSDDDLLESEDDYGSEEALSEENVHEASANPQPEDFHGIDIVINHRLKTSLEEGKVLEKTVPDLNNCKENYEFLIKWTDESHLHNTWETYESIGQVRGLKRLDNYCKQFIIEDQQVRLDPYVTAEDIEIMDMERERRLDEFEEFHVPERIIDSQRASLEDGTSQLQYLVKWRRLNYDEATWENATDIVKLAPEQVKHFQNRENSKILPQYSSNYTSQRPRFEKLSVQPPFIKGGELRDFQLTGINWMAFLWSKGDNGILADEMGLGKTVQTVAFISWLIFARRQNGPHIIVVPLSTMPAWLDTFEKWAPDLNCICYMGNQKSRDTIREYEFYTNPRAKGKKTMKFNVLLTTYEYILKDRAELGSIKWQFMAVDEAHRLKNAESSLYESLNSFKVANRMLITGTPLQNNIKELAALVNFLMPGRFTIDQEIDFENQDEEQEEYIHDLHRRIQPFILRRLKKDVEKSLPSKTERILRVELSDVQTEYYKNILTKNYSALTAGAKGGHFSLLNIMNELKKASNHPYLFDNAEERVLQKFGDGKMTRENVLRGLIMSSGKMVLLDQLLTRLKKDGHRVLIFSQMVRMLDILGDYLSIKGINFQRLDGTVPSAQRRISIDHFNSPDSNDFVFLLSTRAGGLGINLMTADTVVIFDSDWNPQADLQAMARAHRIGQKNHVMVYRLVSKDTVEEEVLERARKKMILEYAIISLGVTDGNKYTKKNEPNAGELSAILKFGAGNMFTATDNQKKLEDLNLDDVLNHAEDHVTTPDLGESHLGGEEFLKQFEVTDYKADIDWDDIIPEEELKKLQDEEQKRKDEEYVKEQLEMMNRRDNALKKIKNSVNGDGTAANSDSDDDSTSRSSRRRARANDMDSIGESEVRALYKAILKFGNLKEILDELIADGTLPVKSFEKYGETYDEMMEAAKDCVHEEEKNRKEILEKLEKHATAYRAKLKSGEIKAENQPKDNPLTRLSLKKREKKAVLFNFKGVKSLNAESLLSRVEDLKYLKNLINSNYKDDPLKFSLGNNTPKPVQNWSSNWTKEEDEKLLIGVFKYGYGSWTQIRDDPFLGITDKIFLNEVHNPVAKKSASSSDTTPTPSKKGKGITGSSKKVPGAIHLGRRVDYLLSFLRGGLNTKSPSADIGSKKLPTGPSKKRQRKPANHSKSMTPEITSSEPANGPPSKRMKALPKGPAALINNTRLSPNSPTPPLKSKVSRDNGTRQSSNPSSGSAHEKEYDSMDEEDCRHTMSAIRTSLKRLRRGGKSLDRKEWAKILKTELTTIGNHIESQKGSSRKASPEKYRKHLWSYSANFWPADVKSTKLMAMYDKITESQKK

Chain of Protein translocase subunit SecA (Escherichia coli (strain K12)) (P10408 whole entry): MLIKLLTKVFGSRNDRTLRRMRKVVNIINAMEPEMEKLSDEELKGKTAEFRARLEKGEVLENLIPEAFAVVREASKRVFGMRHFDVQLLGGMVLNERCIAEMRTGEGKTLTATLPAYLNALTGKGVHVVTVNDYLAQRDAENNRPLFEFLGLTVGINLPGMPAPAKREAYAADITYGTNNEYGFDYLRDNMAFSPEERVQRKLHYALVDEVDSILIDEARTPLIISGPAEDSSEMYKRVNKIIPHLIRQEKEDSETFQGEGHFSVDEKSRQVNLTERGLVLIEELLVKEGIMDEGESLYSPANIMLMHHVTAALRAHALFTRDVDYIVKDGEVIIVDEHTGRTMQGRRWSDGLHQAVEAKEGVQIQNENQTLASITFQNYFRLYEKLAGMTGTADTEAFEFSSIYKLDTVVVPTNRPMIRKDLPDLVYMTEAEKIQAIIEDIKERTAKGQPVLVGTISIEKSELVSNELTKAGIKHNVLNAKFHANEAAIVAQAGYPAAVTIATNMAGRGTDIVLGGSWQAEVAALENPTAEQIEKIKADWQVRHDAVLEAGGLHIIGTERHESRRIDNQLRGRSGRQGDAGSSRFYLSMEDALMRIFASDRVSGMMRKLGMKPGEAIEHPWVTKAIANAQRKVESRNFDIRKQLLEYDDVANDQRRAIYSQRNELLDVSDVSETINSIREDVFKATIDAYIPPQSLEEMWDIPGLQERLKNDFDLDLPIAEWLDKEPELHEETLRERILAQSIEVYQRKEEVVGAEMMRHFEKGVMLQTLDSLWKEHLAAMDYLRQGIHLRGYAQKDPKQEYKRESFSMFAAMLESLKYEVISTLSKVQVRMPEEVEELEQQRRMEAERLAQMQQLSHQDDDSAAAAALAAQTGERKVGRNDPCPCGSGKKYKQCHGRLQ
Chain of Sialic acid-binding Ig-like lectin 9 (Homo sapiens) (Q9Y336 whole entry): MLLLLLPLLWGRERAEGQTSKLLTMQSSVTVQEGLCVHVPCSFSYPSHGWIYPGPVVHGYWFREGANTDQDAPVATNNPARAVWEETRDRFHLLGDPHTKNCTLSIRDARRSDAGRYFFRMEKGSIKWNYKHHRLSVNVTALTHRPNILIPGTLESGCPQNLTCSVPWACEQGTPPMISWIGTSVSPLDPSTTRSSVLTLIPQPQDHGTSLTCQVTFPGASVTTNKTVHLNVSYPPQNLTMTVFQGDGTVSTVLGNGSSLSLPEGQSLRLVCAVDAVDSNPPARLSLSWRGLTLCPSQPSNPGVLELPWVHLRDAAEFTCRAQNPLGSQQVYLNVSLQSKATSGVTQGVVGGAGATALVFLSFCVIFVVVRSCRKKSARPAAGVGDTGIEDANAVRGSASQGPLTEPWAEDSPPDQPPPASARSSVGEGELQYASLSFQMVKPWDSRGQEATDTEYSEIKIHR

Row | Compound | Percent Effect [1] | Percent Effect [2] | Percent Effect [3] | Percent Effect [4] | Percent Effect (Trypanosoma cruzi) | Percent Effect [5] | Percent Effect [6] | Percent Effect (Homo sapiens) | Percent Effect [7] | Percent Effect [8] | Percent Effect [9]
1 | c1csc(-c2nc(CN3CCOC(Cn4cncn4)C3)cs2)c1 (stereo unspecified) | -4.12% | 7.89% | -2.14% | 1.07% | -3.83% | 0% | 15.5% | -10.6% | 4.43% | 6.17% | -6.35%
2 | Cc1cccc(C(=O)NCc2ccc(S(N)(=O)=O)cc2)n1 | -5.17% | 20.8% | 1.31% | -0.564% | -0.187% | 2.85% | 4.39% | 8.2% | 9.71% | 24.4% | -6.84%
3 | COc1cc(CNc2cnn(C)c2)cc2c1OCCO2 | -3.52% | -13.2% | -22.5% | 3.9% | 1.5% | -1.15% | 4.68% | -1.15% | -13.2% | -14.6% | -4.73%
4 | CCC(=O)NCC(=O)NCc1cc(Br)ccc1OC(F)F | -3.84% | 18.7% | -6.58% | 53.5% | 3.41% | 18.8% | 7.15% | -3.97% | 7.1% | 18.5% | -8.96%
5 | CC(C)n1cc(S(=O)(=O)N2CCCCC2)cn1 | -5.5% | 14.7% | -5.08% | 14.1% | 0.393% | -2.29% | 15.7% | 2.73% | 6.35% | 15.4% | -8.47%
6 | CCc1nc(C2CCCN(C(=O)c3cnn(CC)c3)C2)no1 (stereo unspecified) | -7.03% | 0% | 3.03% | -1.97% | -5.16% | 1.18% | 5.66% | -8.3% | 1.06% | 5.2% | -2.87%
7 | Cn1ncc2c(=O)[nH]c(CN3CCCC3Cc3ccccc3)nc21 (stereo unspecified) | -2.29% | 15.8% | -0.517% | 3.61% | 9.62% | -3.24% | 2.28% | 9.4% | 8.37% | 18.5% | -6.42%
8 | Nc1nccc(N2CCCC(CO)(CCOc3ccccc3)C2)n1 (stereo unspecified) | -4.62% | 2.6% | -0.596% | 19% | 8.75% | -13.8% | 15.3% | 41.9% | 7.53% | 13.6% | -3.14%
9 | CCOCCCn1c(NC(=O)c2cnn(C)c2)nc2ccccc21 | -5.81% | 5.2% | 2.7% | 15% | -1.69% | -1.07% | 2.37% | 11.1% | 6.8% | 14.6% | -2.58%
10 | COCCOc1ccccc1CNCc1c(C)nn(C)c1N(C)C | -4.61% | 8.11% | -17.4% | -0.683% | -2.92% | -0.802% | 1.26% | -12% | 5.42% | 11.1% | -4.5%
11 | Cn1cc(CCNC(=O)CCc2ccc3c(c2)OCO3)cn1 | -0.341% | 16.2% | 0.891% | 13.4% | -9.75% | 3.88% | 13.3% | 8.13% | 1.98% | 13.4% | -6.68%
12 | CCCNC(=O)c1c(-n2cnnn2)sc2c1CCC2 | -1.2% | 7.89% | 4.3% | 2.22% | -9.45% | 3.55% | 9.3% | 2.78% | 5.32% | 0% | -5.31%
13 | Cc1ccoc1-c1nnc(CNCCn2cccn2)o1 | -0.597% | 22.8% | -3.87% | -12.1% | 3.12% | 1.52% | 7.29% | 23.9% | 7.39% | 24.1% | -15.5%
14 | Cc1cc(C)nc(NC(=O)C(C)Oc2ccc3c(c2)OCO3)n1 (stereo unspecified) | -1.24% | 5.2% | -2.31% | 4.95% | 5.21% | 0% | 19.6% | 5.23% | 8.6% | 18.5% | -2.76%
15 | CCOCCCNC(=O)c1cc(C(C)C)nc(N2CCCCCC2)n1 | 0.305% | -12% | 4.38% | -7.72% | -5.5% | -16% | 16.3% | 17% | 10.6% | 12.8% | -11.2%
16 | Cn1ncc2c(NCCOc3ccc(F)cc3)nc(C3CCCC3)nc21 | -2.15% | 5.48% | 12.7% | 7.22% | 9.79% | 2.27% | -0.355% | 49.2% | 5.38% | 10% | -3.29%
